Measurements reported in the supplement of paper PMC10849652.
Of roughly 7,900 targets only a part is listed; those with a hit were picked by preference. About 0.6% of all pairs of compound and target were hits. Values without a mark were called inactive.

compound: CS(=O)(=O)N1CCN(Cc2cc3nc(-c4cccc5[nH]ncc45)nc(N4CCOCC4)c3s2)CC1 [pictilisib]; test: log2 fold change, soluble protein after heating vs DMSO (PISA); higher = thermal stabilisation; K562 cells, 10 uM, 30 min; active = over 0.2 and 3.5 SD of the protein, either way, in both replicates (recomputed)
How it was run: (§1)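 K562 cells (2×10^6 cells/mL) were treated with 10 μM compound for 30 min, and aliquots were heated for 3 min over 48°C-58°C. Pooled aliquots were extracted in PBS with 0.5% NP-40 at 4°C, and the supernatant after 21,000xg for 90 min was measured by TMTpro 16plex LC-MS/MS with channel sums equalised. Reported thermal stability, relative to control samples and from duplicates, is a log2 fold change.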

Chain of UniProt P14618 (P14618 whole entry, looked up): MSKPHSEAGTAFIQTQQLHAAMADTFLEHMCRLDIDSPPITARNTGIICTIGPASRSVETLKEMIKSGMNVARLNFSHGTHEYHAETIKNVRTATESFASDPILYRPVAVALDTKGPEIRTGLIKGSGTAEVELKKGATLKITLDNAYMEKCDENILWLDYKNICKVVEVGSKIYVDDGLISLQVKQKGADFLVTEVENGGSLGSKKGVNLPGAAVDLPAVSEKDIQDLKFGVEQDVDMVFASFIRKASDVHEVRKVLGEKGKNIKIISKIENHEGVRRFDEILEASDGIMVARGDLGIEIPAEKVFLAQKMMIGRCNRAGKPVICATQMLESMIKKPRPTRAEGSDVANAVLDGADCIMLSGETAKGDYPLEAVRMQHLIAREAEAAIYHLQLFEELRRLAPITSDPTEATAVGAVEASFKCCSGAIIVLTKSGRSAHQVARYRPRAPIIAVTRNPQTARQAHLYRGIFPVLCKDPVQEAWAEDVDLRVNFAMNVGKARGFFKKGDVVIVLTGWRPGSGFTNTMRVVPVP
Chain of UniProt Q8NDX5 (Q8NDX5 whole entry, looked up): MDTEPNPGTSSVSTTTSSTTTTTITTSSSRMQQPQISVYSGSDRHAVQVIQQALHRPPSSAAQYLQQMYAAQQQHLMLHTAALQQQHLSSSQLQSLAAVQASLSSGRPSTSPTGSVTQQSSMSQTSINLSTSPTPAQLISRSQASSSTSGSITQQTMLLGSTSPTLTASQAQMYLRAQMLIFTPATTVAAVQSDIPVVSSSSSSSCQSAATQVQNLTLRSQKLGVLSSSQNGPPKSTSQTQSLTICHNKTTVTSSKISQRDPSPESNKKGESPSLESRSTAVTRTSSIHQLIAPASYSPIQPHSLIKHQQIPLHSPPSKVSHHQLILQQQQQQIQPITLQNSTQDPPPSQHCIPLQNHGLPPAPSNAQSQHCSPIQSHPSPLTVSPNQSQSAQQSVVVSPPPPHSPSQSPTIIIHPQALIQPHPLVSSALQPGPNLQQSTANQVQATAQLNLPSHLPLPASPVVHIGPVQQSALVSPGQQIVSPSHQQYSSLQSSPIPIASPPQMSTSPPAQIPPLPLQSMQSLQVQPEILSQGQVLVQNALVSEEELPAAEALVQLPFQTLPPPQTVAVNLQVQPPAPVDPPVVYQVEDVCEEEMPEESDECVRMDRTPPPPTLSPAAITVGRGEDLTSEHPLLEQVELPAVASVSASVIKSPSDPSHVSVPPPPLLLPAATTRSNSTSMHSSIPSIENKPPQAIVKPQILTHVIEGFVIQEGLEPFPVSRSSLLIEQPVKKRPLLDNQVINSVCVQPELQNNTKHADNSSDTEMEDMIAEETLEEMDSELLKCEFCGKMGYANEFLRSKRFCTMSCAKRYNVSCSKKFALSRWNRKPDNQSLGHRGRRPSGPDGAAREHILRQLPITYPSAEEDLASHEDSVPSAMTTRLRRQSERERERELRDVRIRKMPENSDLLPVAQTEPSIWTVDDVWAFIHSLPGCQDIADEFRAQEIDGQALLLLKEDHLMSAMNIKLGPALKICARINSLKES
Chain of UniProt Q86UU1 (Q86UU1 whole entry, looked up): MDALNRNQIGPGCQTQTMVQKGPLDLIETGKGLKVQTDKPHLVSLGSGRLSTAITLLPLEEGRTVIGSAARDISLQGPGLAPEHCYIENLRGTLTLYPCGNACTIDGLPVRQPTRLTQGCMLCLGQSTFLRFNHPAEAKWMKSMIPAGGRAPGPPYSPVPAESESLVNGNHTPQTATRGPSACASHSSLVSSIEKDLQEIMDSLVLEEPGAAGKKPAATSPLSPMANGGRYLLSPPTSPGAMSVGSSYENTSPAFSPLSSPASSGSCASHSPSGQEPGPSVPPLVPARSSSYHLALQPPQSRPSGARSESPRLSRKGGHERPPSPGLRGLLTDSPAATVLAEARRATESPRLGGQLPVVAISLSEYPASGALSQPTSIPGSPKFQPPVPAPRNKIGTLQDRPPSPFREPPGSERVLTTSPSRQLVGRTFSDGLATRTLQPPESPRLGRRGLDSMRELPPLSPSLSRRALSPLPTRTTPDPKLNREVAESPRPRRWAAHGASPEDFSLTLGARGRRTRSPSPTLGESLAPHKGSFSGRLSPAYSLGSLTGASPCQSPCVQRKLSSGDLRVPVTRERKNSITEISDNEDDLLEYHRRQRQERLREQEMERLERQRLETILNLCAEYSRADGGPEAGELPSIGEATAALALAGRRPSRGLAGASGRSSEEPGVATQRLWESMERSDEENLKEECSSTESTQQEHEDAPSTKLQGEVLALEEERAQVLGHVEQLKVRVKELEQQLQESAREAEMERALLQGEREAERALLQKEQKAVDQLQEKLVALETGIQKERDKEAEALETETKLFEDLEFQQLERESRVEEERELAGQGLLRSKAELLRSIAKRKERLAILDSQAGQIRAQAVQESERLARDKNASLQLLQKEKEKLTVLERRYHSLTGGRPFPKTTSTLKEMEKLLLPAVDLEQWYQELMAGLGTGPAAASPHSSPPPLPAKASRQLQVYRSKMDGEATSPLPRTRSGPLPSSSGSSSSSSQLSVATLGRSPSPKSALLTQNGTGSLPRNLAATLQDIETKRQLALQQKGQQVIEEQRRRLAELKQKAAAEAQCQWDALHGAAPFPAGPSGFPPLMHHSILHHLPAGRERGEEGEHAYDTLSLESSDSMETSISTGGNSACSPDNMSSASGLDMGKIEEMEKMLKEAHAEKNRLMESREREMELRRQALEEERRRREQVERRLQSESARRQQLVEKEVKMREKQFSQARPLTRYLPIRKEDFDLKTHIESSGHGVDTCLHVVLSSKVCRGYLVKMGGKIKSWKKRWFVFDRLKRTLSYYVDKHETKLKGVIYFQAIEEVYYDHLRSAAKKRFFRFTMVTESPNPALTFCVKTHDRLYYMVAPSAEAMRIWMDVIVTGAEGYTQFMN
Chain of UniProt Q8N2W9 (Q8N2W9 whole entry, looked up): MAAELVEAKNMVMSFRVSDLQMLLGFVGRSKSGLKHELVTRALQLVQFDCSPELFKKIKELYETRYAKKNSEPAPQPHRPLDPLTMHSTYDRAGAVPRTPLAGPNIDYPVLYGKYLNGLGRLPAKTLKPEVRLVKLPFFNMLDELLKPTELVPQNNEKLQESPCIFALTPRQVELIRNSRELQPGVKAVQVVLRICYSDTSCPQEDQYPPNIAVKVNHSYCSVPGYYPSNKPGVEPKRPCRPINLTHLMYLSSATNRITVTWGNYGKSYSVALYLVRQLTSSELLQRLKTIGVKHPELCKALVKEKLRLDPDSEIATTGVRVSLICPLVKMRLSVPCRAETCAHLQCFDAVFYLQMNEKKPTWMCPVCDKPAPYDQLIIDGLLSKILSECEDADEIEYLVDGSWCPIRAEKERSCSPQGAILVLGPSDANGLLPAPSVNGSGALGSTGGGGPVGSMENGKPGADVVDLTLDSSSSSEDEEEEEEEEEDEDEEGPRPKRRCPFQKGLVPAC
Chain of UniProt Q14442 (Q14442 whole entry, looked up): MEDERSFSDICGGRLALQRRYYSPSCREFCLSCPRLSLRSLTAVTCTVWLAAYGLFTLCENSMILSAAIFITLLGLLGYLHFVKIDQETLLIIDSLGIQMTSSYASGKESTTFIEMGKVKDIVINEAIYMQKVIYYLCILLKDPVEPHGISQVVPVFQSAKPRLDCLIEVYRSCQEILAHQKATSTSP
Chain of UniProt Q15126 (Q15126 whole entry, looked up): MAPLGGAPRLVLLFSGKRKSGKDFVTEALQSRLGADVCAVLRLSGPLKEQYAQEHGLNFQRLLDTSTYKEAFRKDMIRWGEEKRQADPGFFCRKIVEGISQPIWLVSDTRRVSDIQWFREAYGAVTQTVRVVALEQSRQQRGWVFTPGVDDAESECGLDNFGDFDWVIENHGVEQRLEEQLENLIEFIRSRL
Chain of UniProt Q9BZL4 (Q9BZL4 whole entry, looked up): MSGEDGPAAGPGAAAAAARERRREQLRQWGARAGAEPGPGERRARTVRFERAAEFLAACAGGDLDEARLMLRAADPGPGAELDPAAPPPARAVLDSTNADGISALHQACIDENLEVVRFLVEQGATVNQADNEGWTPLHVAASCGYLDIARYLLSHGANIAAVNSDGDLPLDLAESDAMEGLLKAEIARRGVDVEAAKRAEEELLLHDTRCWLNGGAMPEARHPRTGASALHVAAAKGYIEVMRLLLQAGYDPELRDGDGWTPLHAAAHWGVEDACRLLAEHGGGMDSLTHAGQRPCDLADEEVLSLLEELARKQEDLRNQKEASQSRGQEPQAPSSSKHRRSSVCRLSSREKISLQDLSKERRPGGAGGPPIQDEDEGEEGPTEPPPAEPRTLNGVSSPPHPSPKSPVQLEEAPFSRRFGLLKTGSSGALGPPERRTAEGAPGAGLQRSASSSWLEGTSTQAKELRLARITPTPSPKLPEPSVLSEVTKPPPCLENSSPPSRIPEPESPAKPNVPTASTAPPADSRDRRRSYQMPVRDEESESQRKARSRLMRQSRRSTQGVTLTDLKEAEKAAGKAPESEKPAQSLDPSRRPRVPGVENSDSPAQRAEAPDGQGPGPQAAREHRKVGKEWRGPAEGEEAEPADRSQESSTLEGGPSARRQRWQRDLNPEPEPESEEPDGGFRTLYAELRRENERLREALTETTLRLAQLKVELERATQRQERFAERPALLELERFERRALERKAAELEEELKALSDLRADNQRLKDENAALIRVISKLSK
Chain of UniProt P60484 (P60484 whole entry, looked up): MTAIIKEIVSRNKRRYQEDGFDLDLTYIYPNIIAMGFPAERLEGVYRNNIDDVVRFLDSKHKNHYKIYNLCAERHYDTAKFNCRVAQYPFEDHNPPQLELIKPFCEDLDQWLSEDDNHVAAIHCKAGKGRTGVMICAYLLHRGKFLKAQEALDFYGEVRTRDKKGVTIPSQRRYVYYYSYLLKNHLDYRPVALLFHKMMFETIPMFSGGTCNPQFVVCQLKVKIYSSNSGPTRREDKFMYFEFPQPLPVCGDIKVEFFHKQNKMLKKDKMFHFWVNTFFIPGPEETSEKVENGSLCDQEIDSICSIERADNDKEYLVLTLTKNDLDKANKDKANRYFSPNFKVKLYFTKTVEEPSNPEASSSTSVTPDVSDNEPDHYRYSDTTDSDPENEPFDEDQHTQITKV

Target | log2 fold change
PIAS4 (UniProt Q8N2W9) | -0.257
PKM isoform 2 (UniProt P14618) | 0.109
PRKD2 (UniProt M0R346) | 0.06
PTPA (UniProt A6PVN8) | 0.035
PTEN isoform 2 (UniProt P60484) | -0.028
PRR14L (UniProt Q5THK1) | 0.103
PMVK (UniProt Q15126) | 0.073
POLR2E (UniProt P19388) | 0.063
PUM1 (UniProt Q14671) | 0.032
PCF11 (UniProt O94913) | 0.027
PHLDB1 isoform 2 (UniProt Q86UU1) | -0.498 (active)
PPP2R5B (UniProt Q15173) | 0.01
PIGH (UniProt Q14442) | 0.04
PIM1 isoform 2 (UniProt P11309) | -0.126
PPP1R12C (UniProt Q9BZL4) | -0.228
PSMC1 (UniProt G3V4X1) | -0.071
POLB (UniProt P06746) | -0.022

compound: CS(=O)(=O)c1ccc(-c2cnc(N)c(C(=O)Nc3ccccc3)n2)cc1; test: as above
How it was run: as §1

Target | log2 fold change
PKM isoform 2 (UniProt P14618) | -0.053
PRKD2 (UniProt M0R346) | -0.025
PTPA (UniProt A6PVN8) | -0.116
PSMC3 (UniProt E9PLG2) | 0.206
PMVK (UniProt Q15126) | 0.088
PEX5 isoform 4 (UniProt P50542) | -0.091
PPP1R12C (UniProt Q9BZL4) | -0.016
PHC3 isoform 7 (UniProt Q8NDX5) | -0.068
POLB (UniProt P06746) | -0.078

compound: C[C@@H](Oc1cc(-c2cnn(C3CCNCC3)c2)cnc1N)c1c(Cl)ccc(F)c1Cl [crizotinib]; test: as above
How it was run: as §1

Target | log2 fold change
PDE4DIP (UniProt E9PS60) | -0.225
PIAS4 (UniProt Q8N2W9) | -0.178
PKM isoform 2 (UniProt P14618) | -0.033
PTEN isoform 2 (UniProt P60484) | 0.077
PDE4A (UniProt P27815) | 0.055
PSMC3 (UniProt E9PLG2) | 0.168
PPP2R5C isoform 2 (UniProt Q13362) | 0.243
POLR2E (UniProt P19388) | 0.112
PUM1 (UniProt Q14671) | -0.079
PCF11 (UniProt O94913) | -0.137
PHLDB1 isoform 2 (UniProt Q86UU1) | -0.307
PSD3 (UniProt Q9NYI0) | 0.071
PSMD8 (UniProt K7ERW6) | -0.021
PSMA3 (UniProt G3V4X5) | -0.277
PIGH (UniProt Q14442) | -0.037
PCBP2 (UniProt F8VZX2) | -0.273
PSMA3 (UniProt H0YJ03) | 0.081
PHC3 isoform 7 (UniProt Q8NDX5) | -0.194

compound: C[C@@H]1COCCN1C2=NC(=NC(=C2)C3(CC3)S(=O)(=O)C)C4=C5C=CNC5=CC=C4; test: as above
How it was run: as §1

Target | log2 fold change
PCNX1 (UniProt Q96RV3) | 0.257
PIAS4 (UniProt Q8N2W9) | 0.047
PMS2CL (UniProt Q68D20) | -0.091
PKM isoform 2 (UniProt P14618) | -0.154
PRKD2 (UniProt M0R346) | 0.241
PTPA (UniProt A6PVN8) | 0.083
PDE4A (UniProt P27815) | -0.102
PSMC3 (UniProt E9PLG2) | 0.101
PMVK (UniProt Q15126) | 0.02
POLR2E (UniProt P19388) | -0.027
PHLDB1 isoform 2 (UniProt Q86UU1) | 0.058
PIGH (UniProt Q14442) | -0.012
PEX5 isoform 4 (UniProt P50542) | -0.016
PPP1R12C (UniProt Q9BZL4) | -0.198
PHC3 isoform 7 (UniProt Q8NDX5) | 0.317
POLB (UniProt P06746) | -0.003

compound: C[C@H](C1=CC=C(C=C1)C(=O)NC2=C3C=CNC3=NC=C2)N; test: as above
How it was run: as §1

Target | log2 fold change
PDE4DIP (UniProt E9PS60) | 0.212
PTPA (UniProt A6PVN8) | 0.1
PDE4A (UniProt P27815) | -0.171
PRR14L (UniProt Q5THK1) | -0.072
PMVK (UniProt Q15126) | 0.083
POLR2E (UniProt P19388) | 0.14
PUM1 (UniProt Q14671) | -0.362
PCF11 (UniProt O94913) | 0.211
PHLDB1 isoform 2 (UniProt Q86UU1) | -0.043
PSD3 (UniProt Q9NYI0) | -0.047
PSMD8 (UniProt K7EK21) | 0.485
PUF60 isoform 2 (UniProt Q9UHX1) | -0.591
PIGH (UniProt Q14442) | -0.179
PEX5 isoform 4 (UniProt P50542) | 0.15
PCBP2 (UniProt F8VZX2) | 0.234
PSMC1 (UniProt G3V4X1) | 0.099
PSMA3 (UniProt H0YJ03) | 0.099
PHC3 isoform 7 (UniProt Q8NDX5) | 0.073
POLB (UniProt P06746) | 0.036
